Experimental data from PubChem BioAssay (Tox21).
“And” between values parts separate entries of the source, which are not always exact repeats. Identical values can stand only once. Inconclusive results are not listed. Where a call stands in place of a potency, no number is given. The source holds several records for some structures; these can differ, active in one and inactive in another. The source made the active and inactive calls. The call rests on the fitted dose curve.

Biological target: 5-hydroxytryptamine receptor 2A (Homo sapiens) (UniProt P28223)
Assay: 5-hydroxytryptamine receptor 2A (HTR2A) small molecule agonists, cell-based qHTS assay (AID 1963587); further: nearly all actives have a fitted effect of over 30% in size
Settings: HTR2A-CHO cells, calcium flux fluorescence, agonist mode; series mostly up to 76.8 µM
Excerpt: National Center for Advancing Translational Sciences [NCATS]
Division of Preclinical Innovation [DPI]
U.S. Environmental Protection Agency [EPA]
National Institutes of Environmental Health Sciences [NIEHS]
National Toxicology Program [NTP]
U.S. Food and Drug Administration [FDA]
The HTR2A receptor is a subtype of the 5-HT2 receptor that belongs to the serotonin receptor family and is a G protein-coupled receptor (GPCR). The HTR2A-CHO cell line stably expressing human 5-hydroxytryptamine receptor 2A (HTR2A) can be used for screening agonists of interactions between 5-HT2 and its ligands. The HTR2A-CHO calcium flux assay is a homogeneous fluorescence-based assay for detecting the intracellular calcium level using FDSS kinetic plate reader system.
HTR2A-CHO cells were dispensed at 2000 cells/3uL/well in 1536-well black-clear bottom plates using a Multidrop Dispenser. After the assay plates were incubated at a 37 C/5% CO2 incubator for 18 h, 3 uL of Dye Loading Buffer was transferred to the assay plate by a Flying Reagent Dispenser. The assay plates were incubated at 37 C for 1h. For agonist mode, 23 nL of compounds dissolved in DMSO, positive controls or DMSO only was transferred to the assay plate by a pin tool. The fluorescence intensity in the plates was measured using FDSS 7000EX kinetic plate reader for 2 min at 1 sec intervals.
Potency means the concentration at half of the fitted maximal effect.

Sequence of 5-hydroxytryptamine receptor 2A (Homo sapiens) (P28223 whole entry, looked up): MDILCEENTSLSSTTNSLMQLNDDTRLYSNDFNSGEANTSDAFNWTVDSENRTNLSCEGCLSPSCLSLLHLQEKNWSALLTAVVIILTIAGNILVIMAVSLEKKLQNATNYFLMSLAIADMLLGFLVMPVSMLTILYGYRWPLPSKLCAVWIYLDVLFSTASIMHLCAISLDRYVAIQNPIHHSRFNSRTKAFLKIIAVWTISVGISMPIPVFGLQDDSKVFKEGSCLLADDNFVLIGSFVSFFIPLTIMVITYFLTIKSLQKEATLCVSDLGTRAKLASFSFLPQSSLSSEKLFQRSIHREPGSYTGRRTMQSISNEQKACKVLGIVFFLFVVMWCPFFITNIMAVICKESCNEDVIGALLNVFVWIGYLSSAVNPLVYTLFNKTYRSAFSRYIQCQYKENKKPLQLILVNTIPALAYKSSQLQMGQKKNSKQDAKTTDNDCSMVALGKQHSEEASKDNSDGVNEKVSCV

Compound | Potency
CCN(CC)CCN1C(=O)CN=C(c2ccccc2F)c2cc(Cl)ccc21 | inactive
Cc1cccc(N)c1 | inactive
COC[C@H](C)N(C(=O)CCl)c1c(C)csc1C | inactive
Clc1ccc(C(c2ccccc2Cl)C(Cl)(Cl)Cl)cc1 (stereo not given) | inactive
[Cl-].[Cl-].[Hg+2] | 54.9 µM (active)
CC(C)N(C(=O)SCC(Cl)=C(Cl)Cl)C(C)C | inactive
CSc1nc(NC(C)C)nc(NC(C)C)n1 | inactive
N#Cc1cccnc1 | inactive
C1CN2CCN1CC2 | inactive and 54.9 µM (active)
COc1ccc(C=O)cc1 | inactive
O=[N+]([O-])O | inactive
CS(=O)(=O)NC(=O)c1cc(Oc2ccc(C(F)(F)F)cc2Cl)ccc1[N+](=O)[O-] | inactive
BrCC(Br)c1ccccc1 (stereo not given) | inactive
O=C(CCl)CCl | inactive
CC(C)c1ccc(O)cc1 | inactive
Cl/C=C/CCl | inactive
CN(C)N=O | inactive
Nc1ccccc1Cl | inactive
O=C(NCNC(=O)NC1C(=O)NC(=O)N1CO)NC1C(=O)NC(=O)N1CO (stereo not given) | inactive
C1CCC2CCCCC2C1 (stereo not given) | inactive

Compound | Potency
CCOc1ccc(N)cc1 | inactive
Cc1ccc(OP(=O)(Oc2ccc(C)cc2)Oc2ccc(C)cc2)cc1 | inactive
ClCC(Cl)(Cl)Cl | inactive
Sc1ccccc1Cl | inactive
C#CC(C)(C)NC(=O)c1cc(Cl)cc(Cl)c1 | inactive
CN(N=O)c1ccccc1 | inactive
CCCCC(CC)CO[N+](=O)[O-] (stereo not given) | inactive
COC(=O)c1ccccc1CS(=O)(=O)NC(=O)Nc1nc(OC)cc(OC)n1 | inactive
C[C@H]1O[C@H](OC2[C@@H](O)[C@@H](O)C(O)[C@H](O)[C@H]2O)[C@@H](N)C[C@@H]1N=C(N)C(=O)O (stereo not given in full) | inactive
Cc1cccc(C)c1N | inactive
CC1(C)CC(=O)CC(C)(C)N1[O] | inactive
C=C(C)[C@@H]1CC=C(C=O)CC1 | inactive
C[C@H]1CCCC(=O)CCC/C=C/c2cc(O)cc(O)c2C(=O)O1 | inactive
CCCC[N+]1(C)CCCC1 | inactive
S=c1[nH]c2ccccc2[nH]1 | inactive
COP(=O)(OC)C(O)C(Cl)(Cl)Cl (stereo not given) | inactive
c1ccoc1 | inactive
Cc1ccc(N)cc1 | inactive
CC(=O)[O][Hg][c]1ccccc1 | 21.7 µM (active) and 54.9 µM (active) and inactive
O=[N+]([O-])c1ccc(Cl)cc1 | inactive
